This passage reports growth results from PubChem BioAssay (NCI).

“And” between values parts separate entries of the source, which are not always exact repeats. Identical values can stand only once. About 83,000 compounds went through this panel and 20% of them were active in at least one assay; those are over-represented in the sample as a whole.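 Negative percent growth values reflect cell death: -40 means 40% of the cells present at the start died, and -100 means all died.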 Unmarked numbers belong to inactive results. The source made the active and inactive calls.

The test deals with NCI-H322M lung. The test is described as follows: NCI-60 one-dose screen, 48 h (100 = growth as untreated, 0 = no growth, -100 = all killed). As to conditions: 10 µM. As for the experimental part: Growth inhibition of the NCI-H322M human Non-Small Cell Lung tumor cell line is measured as a screen for anti-cancer activity. Cells are grown in 96 well plates and exposed to the test compound for 48 hours. Compounds are tested at a single concentration, which is 10^-5 M for most compounds. The reported endpoint is percent growth (GI% or GIPRCNT), where numbers from 0 - 100% represent growth inhibition, and numbers from -100% - 0 represent cell death. For example, a value of 40 represents 60% growth inhibition. A value of 0 means no net growth occurred over the course of the experiment. A value of -40 indicates 40% of cells at the beginning of the experiment died by the end of the experiment. A value of -100 means all cells are dead at the end of the experiment.
NCI-60 Human Tumor Cell Lines Screen was performed using the standard one-dose NCI protocol, which is described in more detail at https://dtp.cancer.gov/discovery_development/nci-60/default.htm.
Compounds with GIPRCNT values below 10 were considered active. Activity score was based on GIPRCNT using the following formula: […]
Score is 0 for GIPRCNT values of 100 or above, 50 for GIPRCNT values of 0, and 100 for GIPRCNT values of -100.
In the case of `CN(CCCl)c1ccc(/C=C/C2=[N+](C)c3ccccc3C2(C)C)cc1`, the growth is 46.7%. For the molecule `COc1ccc(/C=C(\C)[N+](=O)[O-])cc1OC`, the growth is 64.9%. For the molecule `CC/C(=C/c1ccc(OC)cc1OC)[N+](=O)[O-]`, the growth was 90.3%. The same measure for `CS(=N)(=O)CCC(N)C(=O)O` (stereo not given): 108%; for `CC(C)c1cc([N+](=O)[O-])cc([N+](=O)[O-])c1O`: 112%; for `ClCc1ccc2ccccc2n1`: 100%. In the case of `[Cl][Hg][c]1ccc(Cl)s1`, the growth is 91.3%. As to `C[C@]12CC[C@H]3[C@@H](CCC4=CC(=O)CC[C@@H]43)[C@@H]1CC[C@@H]2OC(=O)N(CCCl)N=O`, the growth was 45.6%. For the molecule `O=[N+]([O-])/C=C/c1ccc([N+](=O)[O-])cc1`, the growth was 90.4% and 92.5%. The result for `COc1cc2c(c(OC)c1OC)-c1ccc(O)c(=O)cc1[C@@H](NC(C)=O)CC2` reads 57.5%; that for `CCOP(=O)(OCC)C(O)c1ccccc1Cl` (stereo not given), 93.8%; that for `O=C1C(=O)c2ccccc2-c2ccccc21`, 101%. The same measure for `[Cl][Hg][c]1ccc2ccccc2c1`: -53.1% (active); for `Cc1ccc(NC(=O)CBr)cc1`: 99.4%. For the molecule `C#CC1(O)CCC(C(C)(C)C)CC1` (stereo not given), the growth was 110%. As to `O=S(=O)(F)c1ccc(Cl)cc1`, the growth is 123%. The result for `C[CH2][Hg][S]c1ccccc1C(=O)O` reads 66.2%; that for `Oc1c(Cl)cc(Cl)c2ccccc12.[Cu+2]`, 92.1%; that for `O=C(O)c1cc(Cc2ccc(O)c(C(=O)O)c2)ccc1O` (tested in a mixture with another compound), 87%. Turning to `COC(=O)C1C(O)C(C)C(O)C(C)/C=C\C=C(C)C(=O)Nc2c(C)c(OC(C)=O)c3c(c2O)C(=O)C(C)=C2OCOC(=C23)C(C)=CC(C)(O)C(O)C(C)C1O` (stereo not given), the growth is 106%. For `O=[P+](O)c1ccccc1`, the growth is 149%. For `CC(=O)Nc1c2sscc-2n(C)c1=O`, the growth was -100% (active).

In the case of `O=C1C=Cc2ccccc2C1=O`, the growth is 100%. Take `COc1cc([N+](=O)[O-])c2ncccc2c1[N+](=O)[O-]`: the growth is 103%. For `CC1CCC2(OC1)OC1C(O)C3C4CCC5CC(OC6OC(CO)C(OC7OC(CO)C(O)C(OC8OCC(O)C(O)C8O)C7OC7OC(CO)C(O)C(OC8OC(CO)C(O)C(O)C8O)C7O)C(O)C6O)C(O)CC5(C)C4CCC3(C)C1C2C` (stereo not given), the growth is 13.2%.

For the molecule `COc1ccc(/C=C\[N+](=O)[O-])cc1OC`, the growth was 129% and 90.2%. For `COC12c3c(C)cc(O)c4c(=O)occ(c34)C(=O)C1C13COC(=O)c4c(O)cc(C)c(c41)C(=O)C2C3OC(C)=O` (stereo not given), the growth was 95.4%. The result for `O=[N+]([O-])c1ccc(N2CCOCC2)c2c1no[n+]2[O-]` reads 28.1%; that for `NC(=O)c1cc([N+](=O)[O-])c(Cl)c([N+](=O)[O-])c1Cl`, 98.3%.

`COc1cc(/C=C/[N+](=O)[O-])cc(Br)c1OC`: the growth was 99.5%. Take `CC12OOC(c3ccccc31)c1c2ccc2ccccc12` (stereo not given): the growth is 76.8%. On to `Cc1cc([N+](=O)[O-])c2ccccc2[n+]1[O-]`, for which the growth was -15.3% (active) and -45.7% (active). Consider `NC(=O)c1cc([N+](=O)[O-])c(Cl)c([N+](=O)[O-])c1`, for which the growth was 109%. As for `CCCCCCCC[N+]12CN3CN(CN(C3)C1)C2`, the growth was 84.8%. Turning to `COC12C(COC(N)=O)C3=C(C(=O)C(C)=C(N)C3=O)N1CC1C2N1C` (stereo not given), the growth was 30%. For the molecule `COc1cc(/C=C/[N+](=O)[O-])cc(OC)c1OC`, the growth was 36.1%. The result for `O=C(CBr)Nc1ccccc1` reads 97.9%; that for `CC(=O)[O][Hg][c]1c(C)c(C)cc(C)c1C`, 3.3% (active).

For the molecule `Oc1ccccc1-c1ccccc1`, the growth was 91.5% and 109%. `COc1cc(/C=C(/C)[N+](=O)[O-])ccc1O`: the growth is 66.7% and 91.5%.
